This is part of a sample that, as a whole, favours compounds with a hit. Of some 83,000 tested, about 20% had one in any assay.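 Testing used 96-well plates and a 48-hour single-concentration exposure. Example: -40 means 40% of the starting cells died.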 A number with no mark means an inactive call. Activity calls are given as the source filed them. The calls were made as follows: active = growth percent below 10; inactive = the rest.

Test systems include NCI-H23 lung; NCI-H226 lung; NCI-H322M lung; HOP-62 NSCLC; NCI-H460 lung; HOP-92 NSCLC; NCI-H522 lung; 786-0 renal; COLO 205 colon; A549/ATCC NSCLC.
Holding throughout (test): NCI-60 one-dose screen, 48 h (100 = growth as untreated, 0 = no growth, -100 = all killed)
Holding throughout (settings): 10 µM unless noted

In the case of `C=CCN=C1NC(=O)/C(=C/c2cc(C(C)(C)C)c(O)c(C(C)(C)C)c2)S1`, the growth in the test with NCI-H23 lung is 90.2%; in the test with NCI-H226 lung, 97.7%; in the test with NCI-H322M lung, 87.9%; with HOP-62 NSCLC it was 77.2%; with NCI-H460 lung, 72.8%; in the test on HOP-92 NSCLC it was 82.2%. The growth in the test on NCI-H522 lung was 44.5%; in the test on 786-0 renal it was 66.1%; in the test on COLO 205 colon it was 81.3%.

For `O=C(CCC(=O)OC1CCCC1)OC1CCCC1`, the growth in the test on NCI-H23 lung was 105%; in the test on NCI-H226 lung, 96.3%; in the test with NCI-H322M lung, 97%; in the test with HOP-62 NSCLC, 109%; in the test with NCI-H460 lung it was 104%; in the test with HOP-92 NSCLC, 73.1%. For the same compound, the results for the growth in the test with NCI-H522 lung, in the test with 786-0 renal and with COLO 205 colon were 79.8%, 104% and 116%, respectively.

For `CC/C=C\C[C@H]1C/C=C2/C(=O)C(Cl)=C[C@@H]2C/C=C\CCCC(=O)O1`, the growth was -34.1% (active) with NCI-H23 lung; -11% (active) in the test on NCI-H226 lung; 0.0936% (active) in the test on NCI-H322M lung; -14.8% (active) in the test with HOP-62 NSCLC; -43% (active) in the test with NCI-H460 lung; -56.8% (active) with HOP-92 NSCLC. Besides, the growth in the test with NCI-H522 lung is -60.6% (active); with 786-0 renal it was -80.7% (active); with COLO 205 colon it was -59.9% (active).

Take `COc1ccc(C(=O)/C=C/c2cccc([N+](=O)[O-])c2)c(OC)c1`: the growth with NCI-H23 lung was 32.6%; in the test on NCI-H226 lung it was 49.2%; in the test with NCI-H322M lung, 66%; with HOP-62 NSCLC, 26.1%; in the test with NCI-H460 lung it was 1.68% (active); with HOP-92 NSCLC, 67.5%. For the same compound, the growth is 7.28% (active) with NCI-H522 lung, -7.25% (active) in the test on 786-0 renal and 60.2% with COLO 205 colon.

Turning to `Cc1cc(Nc2nc(-c3ccc(F)cc3)nc3ccccc23)n[nH]1`, the growth in the test with NCI-H23 lung was 57.3%; in the test with NCI-H226 lung, 58.6%; in the test on NCI-H322M lung, 65.5%; with HOP-62 NSCLC, 78.6%; in the test on NCI-H460 lung, 35.6%; with HOP-92 NSCLC it was 30.5%. In addition, the growth with NCI-H522 lung was 27.7%; in the test on 786-0 renal, 56.9%; in the test with COLO 205 colon, 40.3%.

In the case of `Nc1nn2cc(-c3ccc(Cl)s3)nc2c2ccccc12`, the growth in the test with NCI-H23 lung was 102%; with NCI-H226 lung, 94.8%; with NCI-H322M lung, 96.7%; with HOP-62 NSCLC it was 76.4%; in the test with NCI-H460 lung, 86.8%; with HOP-92 NSCLC, 67%. For the same compound, the growth with NCI-H522 lung was 78.5%; with 786-0 renal it was 104%; in the test with COLO 205 colon, 95.2%.

For the compound `COC(=O)CCCCN=Cc1c(O)c(O)c(C(C)C)c2cc(C)c(-c3c(C)cc4c(C(C)C)c(O)c(O)c(C=NCCCCC(=O)OC)c4c3O)c(O)c12`, the growth was 15.6% with NCI-H23 lung; 41.4% with NCI-H226 lung; 25.4% in the test with NCI-H322M lung; 27.3% with HOP-62 NSCLC; 5.03% (active) in the test with NCI-H460 lung; -10.1% (active) in the test with HOP-92 NSCLC. The figures for the growth with NCI-H522 lung, in the test with 786-0 renal and with COLO 205 colon were -0.222% (active), 21.7% and 10.2%, respectively.

In the case of `CCC(c1ccc(OC)cc1)C(CC)c1ccc(OCC[N+](C)(C)C)cc1` (stereo not given), the growth with NCI-H23 lung is 48.8%; in the test on NCI-H226 lung it was 49.8%; in the test on NCI-H322M lung it was 89.6%; in the test with HOP-62 NSCLC, 73.9%; in the test with NCI-H460 lung it was 59%; with HOP-92 NSCLC, 9.93% (active). Besides, the values for the growth in the test with NCI-H522 lung, in the test with 786-0 renal and with COLO 205 colon were 35%, 88% and -74.7% (active), respectively.

Take `COc1cc(NC(=O)CSc2nc3ccc(C)cc3c(=O)n2-c2ccccc2)cc(OC)c1OC`: the growth was 84.1% in the test on NCI-H23 lung; 82.6% in the test on NCI-H226 lung; 101% with NCI-H322M lung; 91.2% in the test on HOP-62 NSCLC; 101% with NCI-H460 lung; 49.5% in the test with HOP-92 NSCLC. Moreover, the growth in the test on NCI-H522 lung is 68.7%; in the test with 786-0 renal it was 89.4%; with COLO 205 colon, 111%.

Take `O=C(CCCn1c(=O)c2sc3ccccc3c2n2nnc(-c3ccccc3)c12)NCCc1cnc[nH]1`: the growth with NCI-H23 lung is -20.4% (active); in the test with NCI-H226 lung, 105%; in the test on NCI-H322M lung, -13.7% (active); in the test with HOP-62 NSCLC it was -59.8% (active); in the test on NCI-H460 lung it was -44.1% (active); in the test on HOP-92 NSCLC, -54.5% (active). Moreover, the growth in the test with NCI-H522 lung was -71.9% (active); with 786-0 renal it was -77.7% (active); in the test on COLO 205 colon, -36.8% (active).

For `CCCCCCc1nc2c(c(C)nn2-c2ccccc2)c2c1CCCCC2`, the growth in the test on NCI-H23 lung is 100%; in the test on NCI-H226 lung, 89.2%; in the test with NCI-H322M lung, 110%; with HOP-62 NSCLC it was 91.3%; with NCI-H460 lung it was 110%; in the test on HOP-92 NSCLC, 91.5%. The growth with NCI-H522 lung is 93.2%; in the test on 786-0 renal, 108%; in the test on COLO 205 colon it was 107%.

As for `CC(Br)C(O)c1cc2c(cc1Br)OCO2` (stereo not given), the growth in the test on NCI-H23 lung is 100%; in the test on NCI-H226 lung it was 106%; in the test with NCI-H322M lung, 111%; in the test on NCI-H460 lung it was 112%; in the test with HOP-92 NSCLC, 104%; in the test on NCI-H522 lung, 99.9%. Further, the growth with A549/ATCC NSCLC is 103%; in the test with 786-0 renal it was 100%; in the test on COLO 205 colon, 120%.

In the case of `COc1ccc(Cl)cc1NC(N)=S`, the growth in the test with NCI-H23 lung was 94.6%; with NCI-H226 lung, 107%; in the test with NCI-H322M lung, 108%; with HOP-62 NSCLC, 110%; in the test on NCI-H460 lung, 109%; in the test with HOP-92 NSCLC, 92.2%. The growth is 80.7% in the test on NCI-H522 lung, 102% in the test on 786-0 renal and 127% in the test with COLO 205 colon.

For the compound `NC(=O)c1cccc(N2Cc3ccccc3OC3=C2C(=O)c2c(O)ccc(O)c2C3=O)c1`, the growth is 6.02% (active) with NCI-H23 lung; 0.769% (active) with NCI-H226 lung; 25.5% in the test with NCI-H322M lung; -42% (active) in the test on HOP-62 NSCLC; -27.5% (active) with NCI-H460 lung; -91.8% (active) in the test on HOP-92 NSCLC. Besides, the growth in the test with NCI-H522 lung is -73.4% (active); in the test on 786-0 renal it was -80.5% (active); in the test on COLO 205 colon it was -82.8% (active).

On to `COc1ncc(-c2ccc3ncnc(Nc4cccc(Cl)c4)c3c2)cc1NS(=O)(=O)C1CC1`, for which the growth was 54.2% in the test with NCI-H23 lung; 24.1% with NCI-H226 lung; -5.8% (active) in the test with NCI-H322M lung; 43.9% with HOP-62 NSCLC; 28.3% with NCI-H460 lung; -7.31% (active) with HOP-92 NSCLC. The growth with NCI-H522 lung was 12.2%; in the test on 786-0 renal, 62.6%; in the test on COLO 205 colon, 31.4%.

The values above are taken from PubChem BioAssay (NCI).
